The structures appear in SMILES notation. This is one part of the list. A number with no mark means an inactive call. The source made the active and inactive calls. Cut-off read from the data, not from the text of the source: active = activation above about 4%; inactive = the rest.

The test has as its system Methionine sulfoxide reductase A (Bos taurus). Put plainly: bovine MsrA activators, retest, confirmation, biochemical, absorbance, HTS (AID 602270).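 Note: enzyme coupled to thioredoxin and thioredoxin reductase with NADPH; 0% = vehicle wells and 100% = reference activator wells.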 The settings on record: purified bovine MsrA, absorbance read-out; at 10.6 µM; stronger effect = higher value.
Regarding `CCN(CC)CCCC(C)n1c2nc(=O)[nH]c(=O)c-2nc2cc(Cl)ccc21` (centres undefined), the activation is 8.41% (active).
The same measure for `COc1ccccc1-n1cn[nH]c1=S`: -0.06%.
The same measure for `Cc1ccc(S(=O)(=O)n2nc(OC(=O)C(C)(C)C)cc2N)cc1`: -1.8%; for `O=C(O)c1ccccc1NC(=O)c1ccccc1-c1ccccc1C(=O)O`: -3.02%.
The same measure for `C=CCn1c(SCC(=O)c2c(N)n(C)c(=O)n(C)c2=O)nc2sc(CC)cc2c1=O`: -2.75%; for `CCOc1cccc(-n2nnnc2-c2ccc(OC)cc2)c1`: -1.06%.
As for `O=C(CSc1n[nH]c(-c2cccs2)n1)N1CCCCC1`, the activation is -1.33%.
The same measure for `CN(C)S(=O)(=O)c1ccc(NC(=O)COC(=O)c2n[nH]c3ccccc23)cc1`: 1.95%.
The same measure for `O=C(NCc1ccccc1)C1c2ccccc2OCC(=O)N1C1CC1` (centres undefined): 1.81%; for `O=C(Cc1ccc(NC(=O)C2CCCN(C(=O)C3CCCCC3)C2)cc1)Nc1cccc(C(=O)N2CCCCC2)c1` (centres undefined): -3.28%; for `CCCCNC(=O)OC(C)CNC(=O)OC` (centres undefined): -2.15%.
The same measure for `Cc1noc(NS(=O)(=O)c2ccc(NC(=O)C34CCC(CC3)C4)cc2)c1C`: -0.66%; for `COc1cc(OC)c(C(=O)NCc2ccc3c(c2)OCO3)cc1OC`: 2.87%; for `S=c1[nH]nc(NCCc2ccccc2)s1`: 7.45% (active).
Turning to `O=C(O)/C=C/c1cn(Cc2ccccc2)nc1-c1cccs1`, the activation is -1.62%.
Consider `CCCN(CC(=O)Nc1ccccc1C)C(=O)c1ccc2[nH]c3c(c2c1)CC(C)CC3` (centres undefined), for which the activation is 2.07%.
The same measure for `CCOc1ccccc1OCCCNCc1ccccc1`: -4.03%.
Take `O=c1c2cc(Br)ccc2nc(-c2cccc(Cl)c2)n1O`: the activation was -1.14%.
The same measure for `CC1=NNC(=O)C1CCC(=O)N/N=C(\C)c1ccc(Cl)cc1` (centres undefined): -3.34%; for `O=C(c1ccco1)N1CCN(Cc2cccc(C(F)(F)F)c2)CC1`: -0.28%.
The same measure for `Cc1ccc(C)c(NC(=O)CSc2nnc(Cc3cccn3C)n2-c2ccc(F)cc2)c1`: 2.75%; for `CC(C)(C)C(=O)CCN1C(=O)C2(OCCO2)c2ccccc21`: -4.67%.
The same measure for `CN1c2ccc(C=O)c3c(C=O)ccc(c23)N(C)C1(C)C`: -1.46%.
Regarding `CC1(C)S[C@@H]2[C@H](NC(=O)COc3ccccc3)C(=O)N2C1C(=O)OCc1ccccc1` (some centres undefined), the activation was 0.74%.
